Data taken from PubChem BioAssay (Tox21).
Results filed as inconclusive are left out. Activity calls are given as the source filed them. Unless noted, the call rests on the fitted dose curve.

Columns and labels:
[1] = Nuclear factor erythroid 2-related factor 2/antioxidant responsive element (Nrf2/ARE) small molecule agonists: qHTS cell viability counter screen in human keratinocytes (AID 1919968; active means well fitted curve in the direction sought with a large enough effect in the repeat runs; an effect the other way counts as inactive or inconclusive; further: nearly all actives have a fitted effect of over 55% in size)
In short: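 KeratinoSens HaCaT cells, 1,500/well, preincubated 5 h, then exposed to compounds in DMSO for 23 h at 37 C/5% CO2. Viability read as CellTiter-Fluor fluorescence after 1 h, in the same wells as the ARE-luciferase read.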

[2] = target: Gonadotropin-releasing hormone receptor (Homo sapiens) (UniProt P30968); assay: Human gonadotropin-releasing hormone receptor (GnRHR) small molecule agonists, calcium flux assay in GnRHR-HEK293 cells (AID 1920063); further: nearly all actives have a fitted effect of over 35% in size
Sequence of Gonadotropin-releasing hormone receptor (Homo sapiens) (P30968 whole entry, looked up): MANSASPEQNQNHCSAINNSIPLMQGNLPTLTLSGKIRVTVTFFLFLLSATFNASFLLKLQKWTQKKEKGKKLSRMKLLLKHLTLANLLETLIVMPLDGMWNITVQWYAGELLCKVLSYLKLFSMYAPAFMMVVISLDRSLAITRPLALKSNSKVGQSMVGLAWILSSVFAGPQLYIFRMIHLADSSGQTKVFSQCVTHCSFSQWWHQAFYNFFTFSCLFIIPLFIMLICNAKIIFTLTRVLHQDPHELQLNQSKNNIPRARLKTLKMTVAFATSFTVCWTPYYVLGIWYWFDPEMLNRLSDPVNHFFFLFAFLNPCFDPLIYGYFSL
In short: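 HEK293 cells stably expressing human GnRHR were dye-loaded for 1 h at 37 C. Compound was added in agonist mode and fluorescence (Ex/Em 480/540) recorded kinetically for 3 min. Fifteen concentrations, triplicates.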

[3] = target: KiSS-1 receptor (Homo sapiens) (UniProt Q969F8); assay: Human kisspeptin (KISS1R) small molecule agonists, calcium flux assay in KISS1R-HEK293 cells (AID 1920064; active means well fitted curve in the direction sought with a large enough effect in the repeat runs; an effect the other way counts as inactive or inconclusive)
Sequence of KiSS-1 receptor (Homo sapiens) (Q969F8 whole entry, looked up): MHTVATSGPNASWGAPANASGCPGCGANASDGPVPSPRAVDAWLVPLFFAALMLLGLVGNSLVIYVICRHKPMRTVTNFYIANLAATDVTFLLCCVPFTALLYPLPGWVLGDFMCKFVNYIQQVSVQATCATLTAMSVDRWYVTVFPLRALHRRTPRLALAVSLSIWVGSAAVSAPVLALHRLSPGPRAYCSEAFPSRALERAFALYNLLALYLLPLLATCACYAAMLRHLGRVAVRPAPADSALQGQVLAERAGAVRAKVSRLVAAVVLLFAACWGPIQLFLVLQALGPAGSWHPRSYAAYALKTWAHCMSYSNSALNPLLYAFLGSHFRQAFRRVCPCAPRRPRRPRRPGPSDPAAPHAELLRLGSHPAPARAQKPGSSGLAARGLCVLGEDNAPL
In short: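 HEK293 cells stably expressing human KISS1R were loaded with calcium dye for 1 h at 37 C, then given compound; fluorescence (Ex/Em 480/540) was read kinetically for 3 min. Fifteen concentrations, triplicate.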

[4] = G protein-coupled receptor (GPCR) small molecule agonists, calcium flux assay: HEK293 wild type cell line counter screen (AID 1920065)
In short: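 Wild-type HEK293 cells plated 18 h, loaded with calcium dye 1 h at 37 C, then compounds added in agonist mode (ATP as positive control). Kinetic fluorescence Ex/Em 480/540 recorded 3 min at 1 sec intervals; 15 concentrations, triplicate.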

[5] = p53 small molecule agonists, cell-based qHTS assay with human liver microsomes (AID 1963577);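 further: p53 response element beta-lactamase reporter cells with liver microsomes plus NADPH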
In short: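 Steps: plate p53RE-bla cells, incubate 5 h at 37 C; add compound in DMSO; add microsomes (0.5 mg/mL final) and NADPH (0.5 mg/mL final); incubate 16 h at 37 C; add LiveBLAzer, 2 h RT; read fluorescence.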

[6] = p53 small molecule agonists, cell-based qHTS assay with rat liver microsomes (AID 1963578)
In short: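 Metabolic activation is supplied by rat liver microsomes with NADPH (each 0.5 mg/mL final). p53RE-bla cells incubate with compound 16 h at 37 C; reporter activity is measured by LiveBLAzer fluorescence.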

[7] = p53 small molecule agonists, cell-based qHTS assay with human liver microsomes: qHTS cell viability counter screen (AID 1963579); further: nearly all actives have a fitted effect of over 45% in size
In short: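 After the 460/530 nm beta-lactamase read, CellTiter-Glo was added to the same wells and luminescence measured after 30 min at room temperature, giving viability of p53RE-bla cells treated 16 h with compounds plus microsomes and NADPH.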

[8] = p53 small molecule agonists, cell-based qHTS assay with rat liver microsomes: qHTS cell viability counter screen (AID 1963580); further: nearly all actives have a fitted effect of over 45% in size
In short: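 HCT-116 p53RE-bla, 4,000 cells/well, 5 h pre-incubation; cpd + rat liver microsomes 0.5 mg/mL + NADPH 0.5 mg/mL (final); 16 h, 37 C; CellTiter-Glo, 30 min RT; luminescence.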

[9] = p53 small molecule agonists, cell-based qHTS assay: qHTS cell viability counter screen (AID 1963581); further: nearly all actives have a fitted effect of over 45% in size
In short: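 p53RE-bla HCT-116 cells, compounds added 5 h after plating and incubated 16 h at 37 C. Cytotoxicity measured in the same wells as intracellular ATP by CellTiter-Glo luminescence after 30 min at room temperature.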

[10] = p53 small molecule agonists, cell-based qHTS assay (AID 1963582; active means well fitted activation curve with a large enough effect in the signal ratio in the repeat runs, not every such curve was filed as active; the % refers to the signal ratio)
In short: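 p53RE-bla reporter cells, compounds added in DMSO after 5 h plating, incubated 16 h at 37 C. Beta-lactamase read via 2 h room-temperature LiveBLAzer B/G FRET substrate, fluorescence intensity.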

[11] = target: 5-hydroxytryptamine receptor 2A (Homo sapiens) (UniProt P28223); assay: 5-hydroxytryptamine receptor 2A (HTR2A) small molecule antagonists, cell-based qHTS assay (AID 1963586); further: nearly all actives have a fitted effect of over 45% in size
Sequence of 5-hydroxytryptamine receptor 2A (Homo sapiens) (P28223 whole entry, looked up): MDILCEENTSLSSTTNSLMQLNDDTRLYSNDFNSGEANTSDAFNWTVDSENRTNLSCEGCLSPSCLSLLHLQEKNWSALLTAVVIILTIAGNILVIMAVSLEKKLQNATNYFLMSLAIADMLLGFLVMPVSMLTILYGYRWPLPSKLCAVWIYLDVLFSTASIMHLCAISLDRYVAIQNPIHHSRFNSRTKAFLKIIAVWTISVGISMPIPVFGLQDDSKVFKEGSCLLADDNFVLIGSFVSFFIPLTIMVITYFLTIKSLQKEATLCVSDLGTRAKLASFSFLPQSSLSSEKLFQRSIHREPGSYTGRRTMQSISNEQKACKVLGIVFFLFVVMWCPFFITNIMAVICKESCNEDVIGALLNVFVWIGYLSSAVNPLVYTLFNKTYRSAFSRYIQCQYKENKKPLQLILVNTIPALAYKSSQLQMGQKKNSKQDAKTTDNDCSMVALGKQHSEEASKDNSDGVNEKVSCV
In short: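 Antagonist-mode intracellular calcium assay: DOI (4 nM) added after 5 min compound pre-incubation at room temperature to dye-loaded HTR2A-CHO cells. Fluorescence followed for 3 min, sampled every second.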

[12] = target: 5-hydroxytryptamine receptor 2A (Homo sapiens) (UniProt P28223); assay: 5-hydroxytryptamine receptor 2A (HTR2A) small molecule agonists, cell-based qHTS assay (AID 1963587); further: nearly all actives have a fitted effect of over 30% in size
In short: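 Kinetic calcium-flux fluorescence (2 min, 1 sec intervals) after compound addition in agonist mode. HTR2A-CHO cells were cultured 18 h, then dye-loaded 1 h at 37 C.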

[13] = target: Muscarinic acetylcholine receptor M1 (Homo sapiens) (UniProt P11229); assay: Cholinergic receptor muscarinic 1 (CHRM1) small molecule agonists, cell-based qHTS assay (AID 1963589); further: nearly all actives have a fitted effect of over 35% in size
Sequence of Muscarinic acetylcholine receptor M1 (Homo sapiens) (P11229 whole entry, looked up): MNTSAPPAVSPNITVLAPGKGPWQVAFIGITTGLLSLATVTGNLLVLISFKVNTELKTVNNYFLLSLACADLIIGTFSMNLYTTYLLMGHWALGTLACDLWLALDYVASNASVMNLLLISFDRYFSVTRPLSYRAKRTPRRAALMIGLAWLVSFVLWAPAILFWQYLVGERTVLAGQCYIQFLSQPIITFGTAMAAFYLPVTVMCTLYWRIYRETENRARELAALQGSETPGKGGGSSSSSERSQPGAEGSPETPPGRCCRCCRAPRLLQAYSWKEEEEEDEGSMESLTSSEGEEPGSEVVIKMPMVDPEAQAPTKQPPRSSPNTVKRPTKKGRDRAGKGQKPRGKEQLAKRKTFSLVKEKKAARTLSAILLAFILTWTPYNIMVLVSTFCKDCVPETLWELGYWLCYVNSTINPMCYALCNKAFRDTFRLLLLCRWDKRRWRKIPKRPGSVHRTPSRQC
In short: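 CHO cells stably expressing human CHRM1 were loaded with calcium dye for 1 h at 37 C, then compound was added in agonist mode. Intracellular calcium fluorescence was followed kinetically at 1 s intervals. Fifteen concentrations were tested in three independent runs.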

[14] = cAMP Responsive Elements (CRE) small molecule agonists, cell-based qHTS assay (AID 1963590)
In short: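 CRE-bla HEK 293T cells, 2,000/well in DMEM with 10% dialyzed FBS and 25 mM HEPES, pre-incubated 18 h at 37 C, then exposed to compound 3 h at 37 C. Beta-lactamase reporter read with LiveBLAzer B/G FRET substrate after 2 h at room temperature.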

[15] = target: Beta-2 adrenergic receptor (Homo sapiens) (UniProt P07550); assay: Adrenergic beta2 receptor (ADRB2) small molecule antagonists, cell-based qHTS assay (AID 1963592); further: series mostly up to about 92 µM; nearly all actives have a fitted effect of over 50% in size
Sequence of Beta-2 adrenergic receptor (Homo sapiens) (P07550 whole entry, looked up): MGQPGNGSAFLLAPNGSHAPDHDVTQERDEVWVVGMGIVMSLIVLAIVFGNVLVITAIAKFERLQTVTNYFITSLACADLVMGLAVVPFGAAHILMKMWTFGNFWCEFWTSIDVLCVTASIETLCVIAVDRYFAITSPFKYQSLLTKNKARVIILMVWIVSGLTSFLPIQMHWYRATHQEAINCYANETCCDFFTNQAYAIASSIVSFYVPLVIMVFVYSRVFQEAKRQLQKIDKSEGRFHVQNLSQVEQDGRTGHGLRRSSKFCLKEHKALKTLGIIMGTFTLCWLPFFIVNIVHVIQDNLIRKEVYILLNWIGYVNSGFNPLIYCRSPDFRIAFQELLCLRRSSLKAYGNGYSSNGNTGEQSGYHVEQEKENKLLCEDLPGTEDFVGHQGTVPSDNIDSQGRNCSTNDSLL
In short: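 Cells (CHO, stable ADRB2 overexpression) incubated 18-20hr at 37C; compounds added from DMSO; agonist mix (1nM isoproterenol, 100uM IBMX, 25uM Ro-20-1724) added; 0.5hr RT; d2-cAMP and anti-cAMP-cryptate added; 1hr RT; 665/615 nm read.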

[16] = target: Beta-2 adrenergic receptor (Homo sapiens) (UniProt P07550); assay: Adrenergic beta2 receptor (ADRB2) small molecule agonists, cell-based qHTS assay (AID 1963593);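 further: CHO cells stably overexpressing human ADRB2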
In short: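 CHO cells stably over-expressing ADRB2 were plated overnight at 37C, then dosed with compounds plus a stimulation mix containing 100uM IBMX and 25uM Ro-20-1724 for 0.5hr at room temperature. cAMP was measured by HTRF competition, 1hr.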

[17] = target: D(2) dopamine receptor (Homo sapiens) (UniProt P14416); assay: Dopamine D2 receptor (DRD2) small molecule agonists, cell-based qHTS assay (AID 1963594); further: nearly all actives have a fitted effect of over 35% in size
Sequence of D(2) dopamine receptor (Homo sapiens) (P14416 whole entry, looked up): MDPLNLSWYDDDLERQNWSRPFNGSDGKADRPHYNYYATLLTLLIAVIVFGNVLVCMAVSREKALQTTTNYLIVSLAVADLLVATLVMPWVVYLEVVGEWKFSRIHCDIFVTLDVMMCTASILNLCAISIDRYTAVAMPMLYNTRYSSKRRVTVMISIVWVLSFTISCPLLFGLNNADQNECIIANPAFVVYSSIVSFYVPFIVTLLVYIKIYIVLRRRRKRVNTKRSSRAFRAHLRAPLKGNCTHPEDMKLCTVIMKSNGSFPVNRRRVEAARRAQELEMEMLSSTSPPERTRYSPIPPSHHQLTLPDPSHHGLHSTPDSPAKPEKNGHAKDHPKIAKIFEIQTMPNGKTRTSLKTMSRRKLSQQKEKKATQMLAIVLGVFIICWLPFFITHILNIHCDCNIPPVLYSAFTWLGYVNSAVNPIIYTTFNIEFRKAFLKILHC
In short: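 cAMP accumulation in DRD2-HEK293 cells measured by HTRF after 1 h detection; compounds added 10 min before NKH477 (200nM […]) forskolin-analogue stimulation, 30 min at room temperature, with Ro20-1724 present at 0.1 mM final.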

[18] = target: D(2) dopamine receptor (Homo sapiens) (UniProt P14416); assay: Dopamine D2 receptor (DRD2) small molecule antagonists, cell-based qHTS assay (AID 1963595; active means well fitted inhibition curve with a large enough effect in the signal ratio in the repeat runs, with a control signal flat; the % refers to the signal ratio)
In short: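 Readout: HTRF cAMP, cAMP-d2 competing with cellular cAMP for anti-cAMP cryptate, read after 1 h. Cells: DRD2-HEK293. Conditions: 0.1 mM Ro20-1724, 12 nM quinpirole, 200 nM NKH477, 30 min RT.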

[19] = target: Muscarinic acetylcholine receptor M1 (Homo sapiens) (UniProt P11229); assay: Cholinergic receptor muscarinic 1 (CHRM1) small molecule antagonists, cell-based qHTS assay (AID 1963588); further: nearly all actives have a fitted effect of over 40% in size
In short: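 CHRM1-CHO calcium-flux assay, antagonist mode. Cells were seeded 18 h, dye-loaded 1 h at 37 C and given compound for 5 min at RT, then acetylcholine was added at 50nM. FDSS fluorescence was read 3 min; 15 concentrations, three runs.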

[20] = cAMP Responsive Elements (CRE) small molecule antagonists, cell-based qHTS assay (AID 1963591; active means well fitted inhibition curve with a large enough effect in the signal ratio in the repeat runs, not every such curve was filed as active; the % refers to the signal ratio)
In short: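 CRE-bla HEK293T cells plated 18 h, then given compound plus NKH477 at 0.25 uM final for 3 h at 37C. Beta-lactamase reporter read with LiveBLAzer B/G FRET substrate after 2 h at room temperature.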

Measured: Potency

N#CCCC#N
inactive: [1] | [2] | [3] | [4] | [5] | [6] | [7] | [8] | [9] | [10] | [11] | [12] | [13] | [14] | [15] | [16] | [17] | [18]

Cl[C@H]1OCCO[C@@H]1Cl
inactive: [1] | [2] | [3] | [4] | [5] | [6] | [7] | [8] | [9] | [10] | [11] | [12] | [19] | [14] | [20] | [15] | [16] | [17] | [18]

[O]=[Cr][O][Cr]=[O]
inactive: [1] | [2] | [3] | [4] | [5] | [6] | [7] | [8] | [9] | [10] | [11] | [12] | [19] | [13] | [14] | [20] | [15] | [17] | [18]

ClC1=C(Cl)[C@]2(Cl)[C@@H]3[C@@H](Cl)[C@@H](Cl)C[C@@H]3[C@@]1(Cl)C2(Cl)Cl
inactive: [1] | [2] | [3] | [4] | [5] | [6] | [7] | [8] | [9] | [10] | [12] | [13] | [14] | [20] | [15]

CCOc1nc(F)cc2nc(S(=O)(=O)Nc3c(Cl)cccc3Cl)nn12
inactive: [1] | [2] | [3] | [4] | [5] | [6] | [7] | [8] | [9] | [10] | [11] | [12] | [19] | [13] | [14] | [20] | [15] | [17]

COc1cc2c(cc1OC)[C@@]13CCN4CC5=CCO[C@H]6CC(=O)N2[C@H]1[C@H]6[C@H]5C[C@H]43
inactive: [1] | [2] | [3] | [4] | [5] | [6] | [7] | [8] | [9] | [10] | [11] | [19] | [13] | [14] | [20] | [15] | [17]

O=[N+]([O-])O[C@H]1CO[C@H]2[C@@H]1OC[C@H]2O[N+](=O)[O-]
inactive: [1] | [2] | [3] | [4] | [5] | [6] | [7] | [8] | [9] | [10] | [11] | [12] | [19] | [13] | [14] | [20] | [15] | [16] | [17] | [18]
